Data taken from the supplement of paper PMC12494721.
Counter-ions that a name gives are not always drawn.

How the values were obtained:
Details in all cases: incubation time: 27 h, anaerobic, 37 °C;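 for the amine columns active = adjusted P below 0.05 in both replicates with a change the same way and a mean fold change under 0.8 or over 1.25; inactive = the rest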
[1] = system: Clostridium sporogenes DSM 1664; assay: growth (OD595) fold change vs plate DMSO controls (fold change (ratio)); higher = more growth
Method in brief: (§1)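 The reported measure is growth: the fold change against the median of DMSO controls on the plate. Absorbance at 595 nm from anaerobic 96-well mGAM cultures grown for 27 h at 37 °C was blank-subtracted, corrected for background with 20 µM compound solutions in water, and converted to OD with a calibration factor of 5. Fold changes above 1.5 appear as NA, and values are the mean of 2 biological replicates.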

[2] = system: Escherichia coli IAI1; assay: as above
Method in brief: as §1

[3] = system: Klebsiella aerogenes DSM 30053; assay: as above
Method in brief: as §1

[4] = system: Ruminococcus gnavus DSM 108212; assay: as above
Method in brief: as §1

[5] = system: Klebsiella aerogenes DSM 30053; assay: fold change of Histamine concentration vs plate DMSO controls (fold change (ratio)); higher = more amine produced, active = hit call of the paper (significant change in both replicates, either direction)
Method in brief: (§2)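 Amines were quantified by LC–triple-quadrupole MS in dynamic MRM mode against external calibration curves, with drift correction within each batch. The samples were whole anaerobic mGAM cultures of four gut bacterial strains, grown for 27 h at 37 °C in 80 µL wells and extracted with cold acetonitrile/methanol with 0.1% formic acid, then centrifuged. Values are reported as fold change over DMSO controls on the same plate. The mean of 2 biological replicates is given.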

[6] = system: Clostridium sporogenes DSM 1664; assay: fold change of Tryptamine concentration vs plate DMSO controls (fold change (ratio)); higher = more amine produced, active = hit call of the paper (significant change in both replicates, either direction)
Method in brief: as §2

[7] = system: Ruminococcus gnavus DSM 108212; assay: as above
Method in brief: as §2

[8] = system: Escherichia coli IAI1; assay: fold change of Putrescine concentration vs plate DMSO controls (fold change (ratio)); higher = more amine produced, active = hit call of the paper (significant change in both replicates, either direction)
Method in brief: as §2

[9] = system: Klebsiella aerogenes DSM 30053; assay: as above
Method in brief: as §2

[10] = system: Escherichia coli IAI1; assay: fold change of Cadaverine concentration vs plate DMSO controls (fold change (ratio)); higher = more amine produced, active = hit call of the paper (significant change in both replicates, either direction)
Method in brief: as §2

[11] = system: Klebsiella aerogenes DSM 30053; assay: as above
Method in brief: as §2

[12] = system: Ruminococcus gnavus DSM 108212; assay: fold change of 2-Phenylethylamine concentration vs plate DMSO controls (fold change (ratio)); higher = more amine produced, active = hit call of the paper (significant change in both replicates, either direction)
Method in brief: as §2

Row | Structure (SMILES) | growth [1] | growth [2] | growth [3] | growth [4] | fold change of Histamine concentration [5] | fold change of Tryptamine concentration [6] | fold change of Tryptamine concentration [7] | fold change of Putrescine concentration [8] | fold change of Putrescine concentration [9] | fold change of Cadaverine concentration [10] | fold change of Cadaverine concentration [11] | fold change of 2-Phenylethylamine concentration [12]
1 | Cc1c(NC(C)C)c(=O)n(-c2ccccc2)n1C [Isopyrin hydrochloride] (20 µM) | 1.12 | 1.02 | 1.02 | 1 | 0.951 (inactive) | 1.03 (inactive) | 1.2 (inactive) | 1.14 (inactive) | 0.943 (inactive) | 1.02 (inactive) | 1 (inactive) | 1.32 (inactive)
2 | c1ccc2c(c1)ccc1ccccc12 [Phenanthrene] (20 µM) | 0.976 | 0.992 | 0.975 | 0.96 | 1 (inactive) | 1.02 (inactive) | 1.07 (inactive) | 0.992 (inactive) | 0.817 (inactive) | 0.904 (inactive) | 1.12 (inactive) | 1.09 (inactive)
3 | CC(=O)N[C@@H](CC(=O)O)C(=O)N[C@@H](CCC(=O)O)C(=O)O [Spaglumic acid] (20 µM) | 1.09 | 0.992 | 1.03 | 1.18 | 1.03 (inactive) | 1.02 (inactive) | 0.995 (inactive) | 0.939 (inactive) | 0.993 (inactive) | 0.988 (inactive) | 0.988 (inactive) | 1.02 (inactive)
4 | CC(C)CN(C[C@@H](O)[C@H](Cc1ccccc1)NC(=O)O[C@H]1CCOC1)S(=O)(=O)c1ccc(N)cc1 [Amprenavir] (20 µM) | 1.1 | 1.05 | 0.974 | 0.947 | 0.92 (inactive) | 0.952 (inactive) | 1.07 (inactive) | 1.14 (inactive) | 1.01 (inactive) | 0.952 (inactive) | 1.03 (inactive) | 1.08 (inactive)
5 | Oc1ccc(C2CNCCc3c2cc(O)c(O)c3Cl)cc1 (stereo unspecified) [Fenoldopam] (20 µM) | 1.08 | 0.952 | 0.998 | 0.973 | 1.02 (inactive) | 0.95 (inactive) | 1.03 (inactive) | 1.01 (inactive) | 0.988 (inactive) | 1.04 (inactive) | 0.987 (inactive) | 1.03 (inactive)
6 | CCCCOCCOCCOCc1cc2c(cc1CCC)OCO2 (20 µM) | 1.07 | 1.02 | 1.03 | 1.09 | 0.98 (inactive) | 1.03 (inactive) | 1.04 (inactive) | 1 (inactive) | 1 (inactive) | 1.02 (inactive) | 1 (inactive) | 1.06 (inactive)
7 | C[C@]1(Cn2ccnn2)[C@H](C(=O)O)N2C(=O)C[C@H]2S1(=O)=O [Tazobactam] (20 µM) | 0.105 | 1 | 0.973 | 1.05 | 0.904 (inactive) | 0.703 (active) | 1.05 (inactive) | 1.05 (inactive) | 1.04 (inactive) | 0.989 (inactive) | 1.03 (inactive) | 1.1 (inactive)
8 | Cc1[nH]c(=O)c(C#N)cc1-c1ccncc1 [Milrinone] (20 µM) | 1.08 | 1.05 | 0.987 | 0.92 | 1.09 (inactive) | 0.997 (inactive) | 1.03 (inactive) | 1.02 (inactive) | 1.07 (inactive) | 0.924 (inactive) | 1.03 (inactive) | 0.996 (inactive)
9 | CNCC(O)c1ccc(OC(=O)C(C)(C)C)c(OC(=O)C(C)(C)C)c1 (stereo unspecified) [Dipivefrin hydrochloride] (20 µM) | 1.15 | 1.07 | 0.982 | 1.02 | 1.01 (inactive) | 1.15 (inactive) | 1.11 (inactive) | 1.01 (inactive) | 0.981 (inactive) | 0.995 (inactive) | 0.991 (inactive) | 1.16 (inactive)
10 | CC(C)NCC(O)c1ccc(O)c(O)c1 (single isomer, unassigned; (-)) [(-) Isoproterenol hydrochloride] (20 µM) | 1.02 | 0.976 | 1.15 | 0.899 | 0.874 (inactive) | 1.03 (inactive) | 0.857 (inactive) | 1 (inactive) | 0.996 (inactive) | 0.982 (inactive) | 1.02 (inactive) | 0.814 (inactive)
11 | O=C(CO)[C@@H](O)[C@H](O)[C@H](O)CO [D(-) Fructose] (50 µM) | 1.01 | 1.02 | 0.988 | 0.986 | 0.994 (inactive) | 0.929 (inactive) | 0.925 (inactive) | 1.04 (inactive) | 0.987 (inactive) | 1.07 (inactive) | 0.981 (inactive) | 0.919 (inactive)
12 | CC1=C(C(=O)O)N2C(=O)[C@@H](NC(=O)[C@H](N)c3ccc(O)cc3)[C@H]2SC1 [Cefadroxil] (20 µM) | 0.898 | 1.03 | 1 | 1.08 | 1.08 (inactive) | 0.974 (inactive) | 1 (inactive) | 1.03 (inactive) | 1.01 (inactive) | 1.02 (inactive) | 0.996 (inactive) | 1.03 (inactive)
13 | COc1cc2/c(=N/c3ccc(Br)cc3F)nc[nH]c2cc1OCC1CCN(C)CC1 [Vandetanib] (20 µM) | 1.15 | 1.07 | 1.06 | 0.995 | 1.01 (inactive) | 1.04 (inactive) | 1.11 (inactive) | 0.989 (inactive) | 0.907 (inactive) | 0.992 (inactive) | 1.1 (inactive) | 1.14 (inactive)
